The supplement of paper PMC7156485
± gives the standard deviation of the averaged measurements.

Assays:
Settings in all cases: concentration: 10 µM; 24 h
HCC1569 [1] = assay: cell number relative to DMSO (% of DMSO); higher = more cells (less growth inhibition / toxicity)
Procedure, shortened: (§1)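 Six fields per well were imaged at ×10 after the cells were fixed in 3.7% formaldehyde and stained with a rabbit anti-H1.0 antibody, an AlexaFluor 647 secondary and DAPI. The HCC1569 and TDF cells had been plated at 800 per well in 384-well plates (RPMI, 10% FBS) and treated in triplicate with compounds at 10 µM for 24 h at 37 °C. The values are the median of replicates of H1.0 nuclear intensity or cell number, as percent of the plate control. Smoothing for positional effects was applied to HCC1569 data.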

TDF [2] = assay: as above
Procedure, shortened: as §1

TDF [3] = assay: H1.0 immunofluorescence intensity relative to DMSO (% of DMSO); higher = stronger H1.0 induction, active = 120 or more
Procedure, shortened: as §1

HCC1569 [4] = assay: H1.0 immunofluorescence intensity relative to DMSO (% of DMSO); higher = stronger H1.0 induction, active = 140 or more
Procedure, shortened: as §1
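Wherever H1.0 immunofluorescence intensity relative to DMSO is given: TDF is a line of transformed human dermal fibroblasts of mesenchymal origin.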
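Wherever cell number relative to DMSO is given: TDF denotes transformed human dermal fibroblasts of mesenchymal origin.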

Structure (SMILES)	cell number (HCC1569 [1])	cell number (TDF [2])	H1.0 immunofluorescence intensity (TDF [3])	H1.0 immunofluorescence intensity (HCC1569 [4])
[Cl-].c1ccc2c(c1)[I+]c1ccccc1-2 [Diphenyleneiodonium chloride]	61.4	34	123 (active)	125 (inactive)
CCCCCCCCC(=O)NCc1ccc(O)c(OC)c1 [N-Vanillylnonanamide]	76.7	81.3	107 (inactive)	160 (active)
Cl.O=c1[nH]oc2c1CCNC2 [THIP hydrochloride]	100	112	94 (inactive)	86.1 (inactive)
NNC(=O)c1ccc(O)cc1 [4-Hydroxybenzhydrazide]	97.7	100	97.5 (inactive)	95.1 (inactive)
O.O=P1(N(CCCl)CCCl)NCCCO1 (configuration not stated) [Cyclophosphamide monohydrate]	79.6	61.2	116 (inactive)	103 (inactive)
O=[N+]([O-])c1cc(O)c(O)c([N+](=O)[O-])c1 [3,5-Dinitrocatechol]	98.6	107	99.9 (inactive)	97.9 (inactive)
CC(Cc1ccc2c(c1)OC(C(=O)[O-])(C(=O)[O-])O2)NCC(O)c1cccc(Cl)c1.[Na+].[Na+] (configuration not stated)	97.5	106	88.7 (inactive)	95.9 (inactive)
O=C1C=CC(=O)C=C1 [p-Benzoquinone]	100	99.8	93.1 (inactive)	93.3 (inactive)
COc1ccc(O)c(C(C)(C)C)c1	106	107	94.5 (inactive)	91.3 (inactive)
CC1CN(C2CCC(C#N)(c3ccc(F)cc3)CC2)CCC1(C(=O)O)c1ccccc1.Cl (configuration not stated) [Levocabastine.HCl]	102	103	102 (inactive)	115 (inactive)
O=C1NC(=O)c2c1c1c3ccccc3[nH]c1c1[nH]c3ccccc3c21	98.8	126	79.9 (inactive)	127 (inactive)
NCCCNCCSP(=O)(O)O [Amifostine]	102.2 ± 1	104 ± 2.8	91.8 (inactive)	98.1 (inactive)
CC(=O)OCC1=C(C(=O)[O-])N2C(=O)C(NC(=O)CCCC(N)C(=O)[O-])C2SC1.[Zn+2] (configuration not stated) [Cephalosporin C zinc salt]	101	101	97.3 (inactive)	90.8 (inactive)
O=[N+]([O-])c1ncc[nH]1 [Azomycin]	100	92.6	97.8 (inactive)	93.7 (inactive)
CCCCCC=CCC=CCC=CCC=CCCCC(=O)NCC(=O)O [N-arachidonylglycine]	101	99.4	98.2 (inactive)	99.6 (inactive)
CCC1C2CC3C4N(C)c5ccccc5C45CC(C2C5O)N3C1O (configuration not stated) [Ajmaline]	101	86.8	96.9 (inactive)	93.1 (inactive)
O=C1CSC(c2ccccc2Cl)c2cc(Cl)ccc2N1 (configuration not stated)	103	105	95.3 (inactive)	115 (inactive)
NC(=O)CN1CCCC1=O [Piracetam]	99.5	99.2	92 (inactive)	103 (inactive)
CCCCCCCCCCCCCCCCOCC(COP(=O)([O-])OCC[N+](C)(C)C)OC(C)=O (configuration not stated)	96	98.3	99.6 (inactive)	102 (inactive)
COC12CC(COC(=O)c3cncc(Br)c3)CN(C)C1Cc1cn(C)c3cccc2c13 (configuration not stated) [Nicergoline]	104	102	92.9 (inactive)	102 (inactive)
CC(C)=CCCC1=CC(=O)c2c(O)ccc(O)c2C1=O [Deoxyshikonin]	32	34.6	119 (inactive)	171 (active)
CC(C)N(CCC(C(N)=O)(c1ccccc1)c1ccccn1)C(C)C (configuration not stated) [Disopyramide]	99.8	106	103 (inactive)	98.5 (inactive)
CN1CCc2cccc(Cl)c2CC1.Cl	103	98.7	96.2 (inactive)	86.7 (inactive)
CC1(C(=O)O)C2CCC(O2)C1(C)C(=O)O (configuration not stated) [Cantharidic Acid]	19.6	13.6	239 (active)	180 (active)
COc1cc(C2c3cc4c(cc3C(O)C3COC(=O)C23)OCO4)cc(OC)c1OC (configuration not stated) [Podophyllotoxin]	61.2 ± 1.9	10.1 ± 0.34	152 (active)	128 (inactive)
CC(N)c1cccc(Cl)c1Cl.Cl (racemic)	100	94.2	102 (inactive)	101 (inactive)
CCN1CC2(C)CCC(O)C34C5CC6C(OC)CC(O)(C(CC23)C14)C5C6O (configuration not stated) [Karakoline]	103.2 ± 0.75	99.5 ± 1.5	96.4 (inactive)	99.8 (inactive)

Structure (SMILES)	cell number (HCC1569 [1])	cell number (TDF [2])	H1.0 immunofluorescence intensity (TDF [3])	H1.0 immunofluorescence intensity (HCC1569 [4])
CN1CCC2(CCN3CCc4c(oc5ccccc45)C3C2)N(C)C1=O.Cl (configuration not stated)	102	91	95 (inactive)	110 (inactive)
CCC12C=CCN3CCC4(c5ccc(OC)cc5N(C)C4C(O)(C(=O)OC)C1OC(C)=O)C32 (configuration not stated) [Vindoline]	102	91.6	91.7 (inactive)	90.1 (inactive)
Nc1ncnc2c1ncn2C1OC(COP(=O)(O)CP(=O)(O)OP(=O)([O-])[O-])C(O)C1O.[Li+].[Li+] (stereo not drawn) [alpha,beta-Methylene adenosine 5'-triphosphate dilithium]	102	109	87.9 (inactive)	96.4 (inactive)
COC1=CC2C3Cc4ccc(OC)c(O)c4C2(CCN3C)CC1=O (configuration not stated) [Sinomenine]	101	95.5	94.1 (inactive)	83.8 (inactive)
BrC1C(Br)C(Br)C(Br)C(Br)C1Br (configuration not stated)	101	106	97 (inactive)	111 (inactive)
CS(=O)(=O)O.Oc1ccc2c3c1OC1c4oc5ccccc5c4CC4(O)C(C2)N(CC2CC2)CCC314 (configuration not stated) [Naltriben methanesulfonate]	98.1	105	92.4 (inactive)	105 (inactive)
COc1cc2c(cc1OC)C(C)NCC2 (configuration not stated) [Salsolodine]	105	97.2	88.7 (inactive)	86.3 (inactive)
CCn1cnc2c(Nc3cccc(Cl)c3)nc(NC3CCCCC3N)nc21.Cl (configuration not stated)	53	21.5	132 (active)	101 (inactive)
CCCCCC=CCC=CCC=CCCCCCCC(=O)NCCO [Anandamide (20:3,n-6)]	101	97.4	102 (inactive)	103 (inactive)
CC1=C(O)C(=O)C=C2C1=CC=C1C2(C)CCC2(C)C3CC(C)(C(=O)O)CCC3(C)CCC12C (configuration not stated) [Celastrol]	38	64	120 (inactive)	114 (inactive)
CC(C)CC1C(=O)N2CCCC2C2(O)OC(NC(=O)C3C=C4c5cccc6[nH]c(Br)c(c56)CC4N(C)C3)(C(C)C)C(=O)N12.CS(=O)(=O)O (single isomer, unassigned; (+)) [(+)-Bromocriptine methanesulfonate]	91.1	103	96.3 (inactive)	108 (inactive)
CC(C)c1cccc(C(C)C)c1O [Propofol]	99.2 ± 2.9	93.1 ± 16	93.7 (inactive)	95.8 (inactive)
CCCCCCC(=O)CCCCCCC=CCC(O)C(O)C(N)(CO)C(=O)O (configuration not stated) [Myriocin]	100	92.4	99.4 (inactive)	87.9 (inactive)
CC1OC(OC2CC(O)C3(CO)C4C(O)CC5(C)C(C6COC(=O)C6)CCC5(O)C4CCC3(O)C2)C(O)C(O)C1O (configuration not stated) [Dihydroouabain]	61.7	43.7	104 (inactive)	82.2 (inactive)
CC(N)Cc1c[nH]c2ccc(OCc3cccs3)cc12.Cl (configuration not stated)	102	115	87.9 (inactive)	92.8 (inactive)
CC1CCC2(O)C3(C)CC4(O)OC2(C1O)C1(O)C3(O)C(OC(=O)c2ccc[nH]2)C(O)(C(C)C)C41C (configuration not stated) [Ryanodine]	106	101	93 (inactive)	88 (inactive)
NCCCP(=O)(O)O [3-Aminopropylphosphonic acid]	97.9	90.3	95.4 (inactive)	101 (inactive)
Cl.OCC1C(O)C(O)C2C(O)CCN12 (configuration not stated)	101	111	97 (inactive)	97.5 (inactive)
CCOC(=O)c1ncn2c1C1CCCN1C(=O)c1cc(OC)ccc1-2 (configuration not stated)	103	108	88.2 (inactive)	102 (inactive)
O=C1C=C2C=CC3CC2(O1)C1CCCCN31 (configuration not stated) [Securinine]	87.8	76.4	102 (inactive)	99.9 (inactive)
CC(=O)NC1CN2CCC(O)C2C(O)C1O (configuration not stated) [6-Acetamido-6-deoxy-castanospermine]	103	103	97.2 (inactive)	87.4 (inactive)
CNC1CC2OC(C)(C1OC)n1c3ccccc3c3c4c(c5c6ccccc6n2c5c31)C(=O)NC4 (configuration not stated) [Staurosporine, Streptomyces sp.]	56.3 ± 58	47.9 ± 67	149 (active)	84.1 (inactive)
Br.CCCN1CCc2cc(O)cc3c2C1Cc1ccc(O)c(O)c1-3 (stereo not drawn) [R(-)-2,10,11-Trihydroxy-N-propylnoraporphine hydrobromide]	95.1	110	89.2 (inactive)	100 (inactive)
CCCCCCCCCCCCCCCC(=O)OCC(COP(=O)([O-])OCC[N+](C)(C)C)OC(C)=O (configuration not stated)	102	102	98.7 (inactive)	101 (inactive)
CC(C)N(CCC(C(N)=O)(c1ccccc1)c1ccccn1)C(C)C.O=P(O)(O)O (configuration not stated)	99.8	101	103 (inactive)	102 (inactive)
CSC(=S)NCc1c[nH]c2ccccc12 [Brassinin]	100	90.8	97.9 (inactive)	99.7 (inactive)
